# A number with no mark means an inactive call. Inconclusive results are not listed. Entries that show only a call come without a potency. Active and inactive are the calls of the source. Unless noted, calls follow the shape of the dose curve; as a rule, active = well fitted curve in the direction sought with a large enough effect; inconclusive = small, poorly fitted or top-dose-only effect, or another doubt; inactive = no such curve, though single readings can be large; an effect the other way counts as inactive or inconclusive.
# What was measured:
# [1] = biological target: Lysosomal acid glucosylceramidase (Homo sapiens) (UniProt P04062); test: Glucocerebrosidase-p2 (AID 348; in the data active = potency below about 10 µM; also: potency is read from the fitted curve at half-maximal effect); conditions: purified GBA, blue fluorogenic substrate, 40 min
# Sequence of Lysosomal acid glucosylceramidase (Homo sapiens) (P04062 whole entry, looked up): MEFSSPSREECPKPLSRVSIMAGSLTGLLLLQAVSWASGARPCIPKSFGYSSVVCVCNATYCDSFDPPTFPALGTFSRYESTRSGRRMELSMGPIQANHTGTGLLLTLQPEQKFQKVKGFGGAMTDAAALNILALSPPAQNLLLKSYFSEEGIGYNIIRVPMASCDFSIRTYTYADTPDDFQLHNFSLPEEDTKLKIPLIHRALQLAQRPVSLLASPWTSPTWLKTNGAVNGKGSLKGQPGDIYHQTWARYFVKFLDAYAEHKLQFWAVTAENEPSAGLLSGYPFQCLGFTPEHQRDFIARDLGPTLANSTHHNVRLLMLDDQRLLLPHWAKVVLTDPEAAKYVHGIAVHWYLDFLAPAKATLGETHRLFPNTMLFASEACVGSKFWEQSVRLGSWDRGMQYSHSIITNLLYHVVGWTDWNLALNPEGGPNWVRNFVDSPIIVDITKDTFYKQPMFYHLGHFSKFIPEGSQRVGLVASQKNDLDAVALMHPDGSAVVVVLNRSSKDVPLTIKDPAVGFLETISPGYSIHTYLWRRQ
# Outline: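 Compounds titrated from 0.6 nM upwards against 0.2 nM enzyme in pH 5.9 citric acid/KH2PO4, taurocholate, tween-20; blue fluorogenic substrate 80 uM, 40 min room temperature, stopped and read Ex 365/Em 440 for AC50.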
# [2] = biological target: Cytochrome P450 1A2 (Homo sapiens) (UniProt P05177); test: p450-cyp1a2 (AID 410; calls by dose curve; also: potency is read from the fitted curve at half-maximal effect); conditions: recombinant CYP1A2, luciferin-ME demethylation, luminescence; series mostly up to 57 µM
# Sequence of Cytochrome P450 1A2 (Homo sapiens) (P05177 whole entry, looked up): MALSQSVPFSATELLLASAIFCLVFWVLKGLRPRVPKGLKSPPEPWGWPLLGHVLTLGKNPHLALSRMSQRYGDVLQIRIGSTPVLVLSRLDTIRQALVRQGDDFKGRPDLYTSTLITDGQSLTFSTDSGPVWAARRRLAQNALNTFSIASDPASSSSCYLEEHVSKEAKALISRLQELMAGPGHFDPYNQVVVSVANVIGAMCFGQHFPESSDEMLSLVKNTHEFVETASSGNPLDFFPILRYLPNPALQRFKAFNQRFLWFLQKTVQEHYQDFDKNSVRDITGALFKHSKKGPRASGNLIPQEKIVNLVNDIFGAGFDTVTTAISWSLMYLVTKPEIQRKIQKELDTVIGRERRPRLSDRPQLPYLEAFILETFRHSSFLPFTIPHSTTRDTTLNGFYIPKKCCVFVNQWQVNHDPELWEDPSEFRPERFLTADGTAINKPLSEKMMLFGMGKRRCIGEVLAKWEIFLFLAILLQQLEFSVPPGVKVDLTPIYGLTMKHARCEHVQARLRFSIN
# Outline: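 20nM CYP1A2 with 100uM Luciferin-ME (at Km) in 100mM KPO4; compound preincubated 10 min, NADPH regeneration added, 60 min at room temperature. Luciferin quantified by luminescence after detection reagent; normalized to 57 uM furafylline.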
# [3] = Stat Signaling Pathway (AID 446; active = well fitted curve in either direction with a large enough effect, not every such curve was filed as active;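 also: ME-180 cervical cancer cells given 40 pM IL-6 alongside compound; SIE-controlled beta-lactamase reporter measured as 460/530 nm FRET emission ratio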); conditions: ME-180 SIE beta-lactamase reporter, IL-6 stimulated, 5 h; at 7.69 µM (top of the series) unless noted
# Outline: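 IL-6/STAT signaling read in ME-180 cells via an SIE beta-lactamase reporter. Stimulus was 40 pM IL-6 (its AC50) for 5 hrs, so both activation and inhibition register.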
# [4] = biological target: Glucocorticoid receptor (Homo sapiens) (UniProt P04150); test: GR-EFC Redistribution (AID 451; calls by dose curve; also: potency is read from the fitted curve at half-maximal effect); conditions: CHO-K1 GR-EFC translocation, beta-gal luminescence, 2 h
# Sequence of Glucocorticoid receptor (Homo sapiens) (P04150 whole entry, looked up, the tested form may be a part): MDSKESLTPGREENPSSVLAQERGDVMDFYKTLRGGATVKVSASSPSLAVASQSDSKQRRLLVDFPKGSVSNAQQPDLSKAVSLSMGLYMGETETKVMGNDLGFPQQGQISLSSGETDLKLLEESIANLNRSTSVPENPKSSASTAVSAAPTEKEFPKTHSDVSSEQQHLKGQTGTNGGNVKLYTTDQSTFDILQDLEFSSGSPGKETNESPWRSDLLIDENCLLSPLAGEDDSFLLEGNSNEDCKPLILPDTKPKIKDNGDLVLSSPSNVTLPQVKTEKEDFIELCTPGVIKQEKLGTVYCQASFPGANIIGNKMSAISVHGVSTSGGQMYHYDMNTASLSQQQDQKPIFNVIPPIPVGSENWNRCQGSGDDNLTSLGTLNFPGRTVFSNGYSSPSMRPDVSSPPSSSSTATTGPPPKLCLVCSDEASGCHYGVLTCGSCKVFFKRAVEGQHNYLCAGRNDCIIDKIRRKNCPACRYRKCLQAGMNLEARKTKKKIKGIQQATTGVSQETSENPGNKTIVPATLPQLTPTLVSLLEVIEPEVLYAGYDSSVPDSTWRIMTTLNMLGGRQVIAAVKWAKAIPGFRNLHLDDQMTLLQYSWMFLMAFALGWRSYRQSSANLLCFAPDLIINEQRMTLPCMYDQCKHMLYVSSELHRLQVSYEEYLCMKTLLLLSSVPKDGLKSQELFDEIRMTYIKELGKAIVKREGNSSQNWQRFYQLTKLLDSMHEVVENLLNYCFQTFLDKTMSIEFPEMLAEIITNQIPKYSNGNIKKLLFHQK
# Outline: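 CHO-K1 cells expressing nuclear EA and GR-ED fragments of b-gal; compounds titrated up to 46 uM final, 2 h at 37 C. GR nuclear translocation read as complemented b-gal luminescence after 1 h RT detection.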
# [5] = biological target: Mitogen-activated protein kinase 10 (Mus musculus) (UniProt Q61831); test: JNK3 AlphaScreen Assay (AID 530; active = well fitted curve in either direction with a large enough effect, not every such curve was filed as active;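 also: kinase came from lysate of stimulated human HepG2 cells; signal reports phosphorylation of biotinylated GST-cJun 1-79 at Ser73 with 10 µM ATP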); conditions: JNK3 lysate, c-Jun phosphorylation; series mostly up to 57.1 µM
# Outline: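 Pre-activated (IL-1β/TNFα) JNK3 in HepG2 lysates phosphorylates biotin-GST-cJun(1-79), 10 uM ATP; anti-phospho-cJun(Ser73) AlphaScreen read at room temperature, pH 7.6 Tris buffer. Compounds pre-incubated 15 min as titrations.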
# [6] = biological target: Cytochrome P450 3A4 (Homo sapiens) (UniProt P08684); test: qHTS Assay for Inhibitors and Substrates of Cytochrome P450 3A4 (AID 884); conditions: recombinant CYP3A4, Luciferin-PPXE luminescence; series mostly up to 57.1 µM; also: nearly all actives have a fitted effect of over 50% in size; also: potency is read from the fitted curve at half-maximal effect
# Sequence of Cytochrome P450 3A4 (Homo sapiens) (P08684 whole entry, looked up): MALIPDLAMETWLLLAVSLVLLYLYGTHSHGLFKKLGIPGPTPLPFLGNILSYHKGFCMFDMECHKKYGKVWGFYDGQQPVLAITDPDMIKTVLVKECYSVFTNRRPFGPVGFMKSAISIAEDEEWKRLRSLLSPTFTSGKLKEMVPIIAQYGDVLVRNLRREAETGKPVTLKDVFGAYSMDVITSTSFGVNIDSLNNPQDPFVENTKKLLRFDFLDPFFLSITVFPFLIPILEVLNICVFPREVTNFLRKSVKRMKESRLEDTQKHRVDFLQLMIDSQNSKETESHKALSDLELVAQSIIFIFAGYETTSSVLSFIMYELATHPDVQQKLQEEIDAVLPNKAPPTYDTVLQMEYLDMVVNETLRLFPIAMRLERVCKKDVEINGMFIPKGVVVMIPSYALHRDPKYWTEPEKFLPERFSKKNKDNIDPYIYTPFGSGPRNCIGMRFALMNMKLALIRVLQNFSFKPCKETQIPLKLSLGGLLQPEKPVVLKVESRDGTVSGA
# Outline: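 20 nM human CYP3A4 with 25 uM Luciferin-PPXE (at KM) in 200 mM KPO4, preincubated 10 min with compound; NADPH regeneration started a 60 min RT reaction. Luciferin detected by luminescence, normalized to 57 uM ketoconazole as full inhibition.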
# [7] = biological target: Cytochrome P450 3A4 (Homo sapiens) (UniProt P08684); test: qHTS Assay for Activators of Cytochrome P450 3A4 (AID 885); conditions: recombinant CYP3A4, Luciferin-PPXE luminescence, 60 min; series mostly up to 57.1 µM; also: nearly all actives have a fitted effect of over 65% in size
# Outline: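 Quantitative HTS format: compounds preincubated with 20nM human CYP3A4 and Luciferin-PPXE substrate at KM, reaction started by NADPH regeneration, stopped after 60 min, luciferase luminescence read 20 min later.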
# [8] = biological target: Dual specificity protein kinase CLK4 (Homo sapiens) (UniProt Q9HAZ1); test: qHTS Assay for Inhibitors of CDC-like Kinase 4 (Kinase-Glo Assay) (AID 1770); conditions: recombinant Clk4, Kinase-Glo ATP depletion luminescence; series mostly up to 66.7 µM; also: nearly all actives have a fitted effect of over 65% in size; also: potency is read from the fitted curve at half-maximal effect
# Sequence of Dual specificity protein kinase CLK4 (Homo sapiens) (Q9HAZ1 whole entry, looked up): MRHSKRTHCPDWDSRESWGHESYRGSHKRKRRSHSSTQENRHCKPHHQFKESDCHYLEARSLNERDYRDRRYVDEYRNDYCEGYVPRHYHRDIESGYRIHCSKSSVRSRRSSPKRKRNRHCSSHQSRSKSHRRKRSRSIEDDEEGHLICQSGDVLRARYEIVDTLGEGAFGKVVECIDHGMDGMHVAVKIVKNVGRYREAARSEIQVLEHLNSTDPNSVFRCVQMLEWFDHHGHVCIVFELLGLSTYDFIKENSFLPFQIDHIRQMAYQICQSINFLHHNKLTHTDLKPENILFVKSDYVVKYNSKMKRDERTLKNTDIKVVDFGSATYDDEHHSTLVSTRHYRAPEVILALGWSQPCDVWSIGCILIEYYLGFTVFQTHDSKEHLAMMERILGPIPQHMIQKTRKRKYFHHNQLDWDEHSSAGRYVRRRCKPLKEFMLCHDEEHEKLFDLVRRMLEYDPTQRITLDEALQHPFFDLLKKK
# Outline: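 Recombinant human Clk4 (25 nM) phosphorylated RS repeat peptide (100 uM) with 1 uM ATP in Tris pH 7.5/MgCl2/EGTA/DTT/Triton buffer for 4.5 h at room temperature. Residual ATP was quantified by Kinase-Glo luciferase luminescence.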
# [9] = biological target: Dual specificity protein kinase CLK4 (Homo sapiens) (UniProt Q9HAZ1); test: qHTS Assay for Inhibitors of CDC-like Kinase 4 (ADP-Glo Assay) (AID 1771); conditions: recombinant CLK4, ADP-Glo luminescence; series mostly up to 80 µM; also: nearly all actives have a fitted effect of over 70% in size; also: potency is read from the fitted curve at half-maximal effect
# Outline: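 25 nM Clk4 with 100 uM RS repeat peptide and 1 uM ATP (final) in buffer with 2 mM MgCl2, 0.5 mM EGTA, 2.5 mM DTT, 0.01% Triton X-100; 1 h at room temperature; ADP-Glo luminescence for ADP formed.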
# [10] = biological target: Dual specificity protein kinase CLK4 (Homo sapiens) (UniProt Q9HAZ1); test: qHTS Assay for Inhibitors of CDC-like Kinase 4 (ADP-FP Assay) (AID 1795); conditions: Transcreener ADP fluorescence polarization; series mostly up to 50 µM; also: nearly all actives have a fitted effect of over 60% in size; also: potency is read from the fitted curve at half-maximal effect
# Outline: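 Recombinant human Clk4 (6.25 nM) phosphorylated RS repeat peptide (100 uM) with 1 uM ATP in Tris pH 7.5/MgCl2/EGTA/DTT/Triton buffer for one hour. ADP was quantified by Transcreener competitive fluorescence polarization against an ADP calibration curve.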
# [11] = Primary qHTS for small molecule stabilizers of the endoplasmic reticulum resident proteome: Secreted ER Calcium Modulated Protein (SERCaMP) assay (AID 1508630); conditions: SH-SY5Y GLuc-SERCaMP (Gaussia luciferase released on ER calcium loss) secretion, thapsigargin, luminescence; series mostly up to 38.4 µM
# Outline: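 GLuc-SERCaMP-expressing SH-SY5Y cells, pretreated 16 h with compound, are challenged with thapsigargin to empty ER calcium stores; after 4 h, coelenterazine is added directly to the medium and luminescence is imaged.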
# [12] = biological target: Glucocorticoid receptor (Homo sapiens) (UniProt P04150); test: GR-GFP Redistribution (AID 450;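 active = compounds whose dose series gives a full or clear partial fitted curve of increased nuclear translocation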; also: potency is read from the fitted curve at half-maximal effect); conditions: U2OS GR-GFP nuclear translocation, laser cytometry, 2 h
# [13] = biological target: 3',5'-cyclic-AMP phosphodiesterase 4B (Homo sapiens) (UniProt Q07343); test: qHTS Assay for Inhibitors of PDE-IV (AID 607; active = well fitted activation curve with a large enough effect in the main read-out, with a control signal flat, not every such curve was filed as active); conditions: HEK293 ACTOne CNG channel cells, membrane potential fluorescence; series mostly up to 22.9 µM
# Sequence of 3',5'-cyclic-AMP phosphodiesterase 4B (Homo sapiens) (Q07343 whole entry, looked up): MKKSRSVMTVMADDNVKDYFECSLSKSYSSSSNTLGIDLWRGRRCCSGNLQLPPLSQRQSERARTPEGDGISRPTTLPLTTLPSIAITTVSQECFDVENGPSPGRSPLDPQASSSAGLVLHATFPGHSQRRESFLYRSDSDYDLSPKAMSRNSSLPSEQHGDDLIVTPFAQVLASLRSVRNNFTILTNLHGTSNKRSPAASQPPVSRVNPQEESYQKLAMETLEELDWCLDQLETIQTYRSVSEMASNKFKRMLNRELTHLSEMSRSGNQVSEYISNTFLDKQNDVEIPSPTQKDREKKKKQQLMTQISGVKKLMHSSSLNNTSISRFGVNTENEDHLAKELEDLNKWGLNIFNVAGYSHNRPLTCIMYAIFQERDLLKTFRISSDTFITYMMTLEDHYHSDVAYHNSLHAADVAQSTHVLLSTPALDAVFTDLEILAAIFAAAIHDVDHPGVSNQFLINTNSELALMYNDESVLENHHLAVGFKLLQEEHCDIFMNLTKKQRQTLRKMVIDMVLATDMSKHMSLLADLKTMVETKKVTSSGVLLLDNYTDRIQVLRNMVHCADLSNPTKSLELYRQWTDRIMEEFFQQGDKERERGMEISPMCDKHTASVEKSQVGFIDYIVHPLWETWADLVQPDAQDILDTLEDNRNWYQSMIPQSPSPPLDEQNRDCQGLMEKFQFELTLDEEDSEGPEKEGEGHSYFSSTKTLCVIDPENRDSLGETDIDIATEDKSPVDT
# Outline: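 Live HEK293 cells with a modified cyclic nucleotide-gated (CNG) channel report intracellular cAMP via membrane-potential dye fluorescence (ex 535/em 590 nm). Endogenous PDE-IV was targeted. Compounds were tested at up to 22.9 uM final; RO 20-1724 100 uM served as control.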
# [14] = qHTS Assay for Identification of Small Molecule Agonists for Hypoxia Response Element Signaling Pathway (AID 914; active = well fitted activation curve with a large enough effect in the signal ratio, with a control signal flat, not every such curve was filed as active; the % refers to the signal ratio; also: potency is read from the fitted curve at half-maximal effect); conditions: ME-180 HRE-bla reporter, beta-lactamase ratio, CoCl2, 17 h; activation: hits give high values
# Outline: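 ME-180 cells carrying an HRE-driven beta-lactamase reporter were treated with compounds in a titration series plus an EC50 level of CoCl2 for 17 h at 37 degrees Celsius; CCF4 readout as the 460nm/530nm ratio gave AC50 values.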
# [15] = biological target: Ubiquitin carboxyl-terminal hydrolase 1 (Homo sapiens) (UniProt O94782); test: Inhibitors of USP1/UAF1: Pilot qHTS (AID 504865); conditions: purified USP1/UAF1, Ub-rhodamine cleavage fluorescence; series mostly up to 54.9 µM;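 also: rhodamine fluorescence freed from ubiquitin-rhodamine substrate followed over time; top concentration of the series differs between compounds; nearly all actives have a fitted effect of over 35% in size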
# Sequence of Ubiquitin carboxyl-terminal hydrolase 1 (Homo sapiens) (O94782 whole entry, looked up): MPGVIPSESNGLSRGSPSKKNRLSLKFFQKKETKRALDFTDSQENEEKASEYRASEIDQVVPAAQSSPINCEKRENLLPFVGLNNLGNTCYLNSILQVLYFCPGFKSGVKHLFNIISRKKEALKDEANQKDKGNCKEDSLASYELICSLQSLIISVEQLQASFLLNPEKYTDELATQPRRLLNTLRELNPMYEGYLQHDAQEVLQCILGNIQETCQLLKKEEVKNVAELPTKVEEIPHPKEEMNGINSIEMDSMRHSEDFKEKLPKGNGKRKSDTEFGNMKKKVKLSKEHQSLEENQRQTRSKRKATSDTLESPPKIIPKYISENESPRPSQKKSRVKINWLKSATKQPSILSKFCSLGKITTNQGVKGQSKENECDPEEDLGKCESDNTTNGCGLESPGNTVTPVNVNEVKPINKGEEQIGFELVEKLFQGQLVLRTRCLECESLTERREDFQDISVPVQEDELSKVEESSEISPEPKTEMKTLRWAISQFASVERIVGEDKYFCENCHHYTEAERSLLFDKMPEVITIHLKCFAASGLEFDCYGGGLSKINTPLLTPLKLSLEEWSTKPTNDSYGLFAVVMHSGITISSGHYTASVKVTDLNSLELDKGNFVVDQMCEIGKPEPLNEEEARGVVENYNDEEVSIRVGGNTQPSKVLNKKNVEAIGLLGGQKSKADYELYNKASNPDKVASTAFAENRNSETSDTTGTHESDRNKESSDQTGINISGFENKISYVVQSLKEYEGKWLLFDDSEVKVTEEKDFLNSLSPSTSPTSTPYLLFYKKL
# Outline: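 USP1/UAF1 complex (1nM) preincubated with compound 15 min at room temperature, then Ub-Rho substrate (150nM final) added. Fluorescence read kinetically at 480/540 nm, 6 reads every 60 seconds. Buffer: 50mM HEPES pH 7.8, 0.5mM EDTA, 0.1 mg/ml BSA, 1mM TCEP, 0.01% Tween-20.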
# [16] = NFAT Signaling Pathway (AID 444; active = well fitted curve in either direction with a large enough effect, not every such curve was filed as active;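 also: carbachol stimulus at about its EC50 of 1 µM final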); conditions: Jurkat NFAT-bla M1, carbachol, beta-lactamase ratio, 5 h; at 7.69 µM (top of the series) unless noted
# Outline: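 Jurkat cells with NFAT-driven β-lactamase reporter and co-expressed M1 receptor, stimulated with carbachol (final 1 uM, ~EC50), compound titration, 5 h at 37 °C. CCF4 loaded 1 h at RT; 460/530 nm ratio gave %activity and AC50.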
# [17] = biological target: Cytochrome P450 2C19 (Homo sapiens) (UniProt P33261); test: qHTS Assay for Inhibitors and Substrates of Cytochrome P450 2C19 (AID 899); conditions: recombinant CYP2C19, luciferin-H EGE luminescence; series mostly up to 57.1 µM; also: potency is read from the fitted curve at half-maximal effect; nearly all actives have a fitted effect of over 60% in size
# Sequence of Cytochrome P450 2C19 (Homo sapiens) (P33261 whole entry, looked up): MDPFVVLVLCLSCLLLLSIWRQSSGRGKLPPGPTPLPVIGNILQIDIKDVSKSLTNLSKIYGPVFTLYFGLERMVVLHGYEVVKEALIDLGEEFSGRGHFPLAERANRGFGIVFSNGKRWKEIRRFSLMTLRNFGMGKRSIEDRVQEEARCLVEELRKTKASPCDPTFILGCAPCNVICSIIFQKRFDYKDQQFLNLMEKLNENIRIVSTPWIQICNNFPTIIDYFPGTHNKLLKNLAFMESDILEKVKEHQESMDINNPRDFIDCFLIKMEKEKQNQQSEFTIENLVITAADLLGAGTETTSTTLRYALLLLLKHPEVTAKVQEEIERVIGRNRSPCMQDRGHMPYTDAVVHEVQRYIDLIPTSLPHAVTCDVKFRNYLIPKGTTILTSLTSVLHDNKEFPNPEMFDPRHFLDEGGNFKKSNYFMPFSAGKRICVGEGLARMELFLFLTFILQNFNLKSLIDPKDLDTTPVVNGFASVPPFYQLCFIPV
# Outline: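 Signal comes from luciferase acting on luciferin released by CYP2C19-mediated hydroxylation of Luciferin-H EGE, 10uM (KM). Assay mix: 5nM enzyme, 50mM KPO4; 60 min at 37C with NADPH regeneration. Data normalized against 57uM ketoconazole.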
# [18] = biological target: Cytochrome P450 2C9 (Homo sapiens) (UniProt P11712); test: qHTS Assay for Inhibitors and Substrates of Cytochrome P450 2C9 (AID 883); conditions: recombinant CYP2C9, luciferin-H luminescence, 60 min; series mostly up to 57.1 µM; also: nearly all actives have a fitted effect of over 60% in size
# Outline: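 Signal: luciferase luminescence reporting luciferin produced by CYP2C9. Conditions: 10nM enzyme, Luciferin-H 100uM at KM, 25mM KPO4, 37C, 60 min NADPH-driven reaction. Reference: 57uM sulphaphenazole as 100% inhibition.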
# [19] = biological target: Cytochrome P450 2D6 (Homo sapiens) (UniProt P10635); test: qHTS Assay for Inhibitors and Substrates of Cytochrome P450 2D6 (AID 891); conditions: recombinant CYP2D6, luciferin-ME EGE luminescence; series mostly up to 57.1 µM;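 also: luciferin methyl ether substrate demethylated by CYP2D6 with NADPH regeneration; nearly all actives have a fitted effect of over 60% in size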
# Outline: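 Human CYP2D6 (5 nM) with 30 uM Luciferin-ME EGE (at Km) in 100 mM KPO4, compound preincubated 10 min, then NADPH regeneration system for 60 min at room temperature. Luciferin read by luminescence; normalized to 1.43 uM quinidine.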
Structure (SMILES),Potency [1] [µM],Potency [2],"activity, negative = inhibition [3]",Potency [4] [µM],Potency [5],Potency [6],Potency [7],Potency [8],Potency [9],Potency [10],outcome [11],Potency [12] [µM],Potency [13],Potency [14],Potency [15],"activity change, negative = inhibition [16]",Potency [17],Potency [18],Potency [19]
CS(=O)(=O)Nc1cccc(-c2ccc3ncnc(N4CCOCC4)c3c2)c1,> 11.4,12.6 µM (active),-11.8%,> 46,inactive,7.94 µM (active),inactive,7.94 µM (active),6.31 µM (active),7.08 µM (active),inactive,,,,,,,,
CN(C)c1ncc2nc(-c3ccc(Cl)cc3)c(=O)n(Cc3cccs3)c2n1,> 11.4,1.58 µM (active),153% [activator] (active),> 46,inactive,,,inactive,inactive,inactive,inactive,> 9.22,inactive,398 nM (active),inactive,,,,
N#CCCn1c(=O)c(-c2ccc(Cl)cc2)nc2cnc(N3CCNCC3)nc21,> 11.4,,,> 46,inactive,,inactive,inactive,inactive,inactive,inactive,> 9.22,inactive,,inactive,,,,
Cn1cc(-c2nc3cncnc3n(Cc3ccccc3Cl)c2=O)c2ccccc21,> 11.4,3.16 µM (active),,> 46,,,inactive,inactive,inactive,inactive,inactive,> 9.22,inactive,,inactive,3.77%,,,
COc1cccc(-c2ccc3ncnc(NC4CC4)c3c2)c1,> 11.4,0.2 µM (active),,> 46,inactive,,inactive,0.447 µM (active),0.316 µM (active),0.126 µM (active),inactive,,,,inactive,2.56%,1.26 µM (active),,
O=c1c(-c2ccc(Cl)cc2)nc2cnc(N3CCOCC3)nc2n1Cc1ccc(F)cc1,> 11.4,inactive,,> 46,inactive,inactive,,inactive,inactive,inactive,inactive,> 9.22,,3160 nM (active),inactive,,,inactive,inactive
Cn1c(=O)c(-c2ccc(Cl)cc2)nc2cnc(N3CCNCC3)nc21,> 11.4,,,> 46,inactive,,inactive,inactive,inactive,inactive,inactive,> 9.22,inactive,,inactive,204% [activator] (active),,,

# From PubChem BioAssay (NCATS)
